The text below walks through data of PubChem BioAssay (NCI).

About 83,000 compounds went through this panel and 20% of them were active in at least one assay; those are over-represented in the sample as a whole.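 Percent growth is the endpoint: 0 to 100 indicates growth inhibition (40 means 60% inhibition), 0 means no net growth, and negative values indicate cell death.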 Unmarked numbers belong to inactive results. Activity calls are given as the source filed them. The calls were made as follows: active = growth percent below 10; inactive = the rest.

Test systems include HCT-15 colon; HT29 colon; SNB-75 CNS; SNB-19 CNS; U251 CNS; PC-3 prostate; SK-MEL-5 melanoma; UACC-62 melanoma; LOX IMVI melanoma; SK-MEL-28 melanoma; SK-MEL-2 melanoma; EKVX NSCLC; SN12C renal; UO-31 renal; ACHN renal; CAKI-1 renal; A498 renal; CCRF-CEM leukemia; MOLT-4 leukemia; TK-10 renal.
Holding throughout (assay): NCI-60 one-dose screen, 48 h (100 = growth as untreated, 0 = no growth, -100 = all killed)
Common to all, as to details: 10 µM unless noted

Regarding `O=C(Nc1cccc(Cl)c1)Oc1c(Br)c(Br)c(Br)c(Br)c1Br`, the growth with HCT-15 colon was 98.2%; in the assay with HT29 colon, 91.8%; in the assay on SNB-75 CNS, 90%; in the assay on SNB-19 CNS, 101%; in the assay with U251 CNS it was 91.9%; in the assay on PC-3 prostate, 59.5%. Moreover, the growth in the assay with SK-MEL-5 melanoma was 75.2%; in the assay on UACC-62 melanoma, 82.1%; in the assay with LOX IMVI melanoma, 88.6%; in the assay on SK-MEL-28 melanoma, 93.1%; in the assay with SK-MEL-2 melanoma it was 79%; in the assay with EKVX NSCLC, 92.1%. Moreover, the growth in the assay on SN12C renal is 92.7%; in the assay with UO-31 renal it was 74.9%; in the assay with ACHN renal, 104%; in the assay on CAKI-1 renal it was 90.5%; in the assay with A498 renal, 78.3%; in the assay on CCRF-CEM leukemia it was 87.9%. Also, in the assay on MOLT-4 leukemia, the growth was 99.7%.
As for `COc1ccc(-c2cnnc3c(-c4cccc(C(F)(F)F)c4)cnn23)cc1`, the growth is 68.3% in the assay with HCT-15 colon; 63.6% in the assay with HT29 colon; -26.9% (active) with SNB-75 CNS; 50.4% with SNB-19 CNS; 17.5% in the assay on U251 CNS; 63.2% in the assay with PC-3 prostate. For the same molecule, the growth in the assay on SK-MEL-5 melanoma is 5.82% (active); with UACC-62 melanoma, 62.6%; in the assay on LOX IMVI melanoma, 75.4%; with SK-MEL-28 melanoma, 56.1%; in the assay on SK-MEL-2 melanoma it was 54.6%; in the assay with EKVX NSCLC it was 30.6%. Besides, the growth is 49.8% with SN12C renal; 57.6% in the assay on UO-31 renal; 14.9% in the assay with ACHN renal; -31.8% (active) in the assay on CAKI-1 renal; 78.6% with A498 renal; 61.2% in the assay with CCRF-CEM leukemia. The growth in the assay with MOLT-4 leukemia was 89.2%.
As for `COc1ccc(C2CC(n3nnnc3-c3ccccc3)=NN2)cc1` (configuration not stated), the growth is 52.4% with HCT-15 colon; 84.5% in the assay with HT29 colon; 76.9% with SNB-75 CNS; 88.1% in the assay on SNB-19 CNS; 83.9% in the assay with U251 CNS; 58.4% with PC-3 prostate. The growth in the assay on SK-MEL-5 melanoma was 70.7%; in the assay on UACC-62 melanoma it was 13.4%; with LOX IMVI melanoma, 22%; in the assay on SK-MEL-28 melanoma, 94.6%; with SK-MEL-2 melanoma, 69.3%; with EKVX NSCLC, 66.2%. Also, the growth in the assay on SN12C renal was 78.1%; with UO-31 renal, 35.3%; in the assay on TK-10 renal it was 82.6%; in the assay with CAKI-1 renal, 8.64% (active); with CCRF-CEM leukemia it was 39.6%; in the assay with MOLT-4 leukemia, 50.3%.
With `O=C(Nc1cccc(Cl)c1)c1cc(Cl)ccc1O`, the growth with HCT-15 colon was 12%; in the assay on HT29 colon, 15.5%; in the assay on SNB-75 CNS, -26.8% (active); in the assay with SNB-19 CNS, 15.9%; with U251 CNS it was 15.7%; with PC-3 prostate, -4.48% (active). In addition, the growth was -54.4% (active) in the assay on SK-MEL-5 melanoma; 0.352% (active) in the assay on UACC-62 melanoma; -32.5% (active) in the assay on LOX IMVI melanoma; 10.1% in the assay with SK-MEL-28 melanoma; -17.7% (active) with SK-MEL-2 melanoma; 7.96% (active) in the assay on EKVX NSCLC. Also, the growth in the assay on SN12C renal is -0.418% (active); in the assay with UO-31 renal, 7.54% (active); with TK-10 renal, 13.4%; with CAKI-1 renal it was -7.81% (active); with CCRF-CEM leukemia it was 12.9%; in the assay with MOLT-4 leukemia it was 4.18% (active).
With `COc1ccc(/C(=C\c2ccccc2)C(=O)O)cc1OC`, the growth in the assay on HCT-15 colon is 102%; with HT29 colon, 103%; in the assay on SNB-75 CNS, 81.6%; in the assay on SNB-19 CNS, 95.7%; in the assay on U251 CNS, 99.6%; in the assay on PC-3 prostate, 96.9%. In addition, the growth in the assay on SK-MEL-5 melanoma was 93%; in the assay on UACC-62 melanoma, 93%; with LOX IMVI melanoma, 95.3%; with SK-MEL-28 melanoma, 106%; in the assay on SK-MEL-2 melanoma, 98.3%; in the assay with EKVX NSCLC, 101%. Further, the growth with SN12C renal is 98.4%; with UO-31 renal, 88.9%; in the assay with TK-10 renal, 104%; in the assay with CAKI-1 renal, 97.4%; with CCRF-CEM leukemia, 117%; in the assay with MOLT-4 leukemia it was 108%.
For the molecule `COc1cc2c(cc1[N+](=O)[O-])-c1ccc([N+](=O)[O-])cc1/C2=N\O`, the growth in the assay with HCT-15 colon was 87.4%; in the assay with HT29 colon, 75.3%; in the assay with SNB-75 CNS, 75.5%; in the assay with SNB-19 CNS, 79.4%; with U251 CNS it was 76.8%; in the assay with PC-3 prostate, 73.2%. In addition, the growth is 75.4% in the assay on SK-MEL-5 melanoma; 75.9% in the assay on UACC-62 melanoma; 67.8% with LOX IMVI melanoma; 99.7% with SK-MEL-28 melanoma; 92.6% in the assay on SK-MEL-2 melanoma; 76.7% in the assay on EKVX NSCLC. Also, the growth was 91.1% in the assay on SN12C renal; 67.6% in the assay on UO-31 renal; 78.9% with TK-10 renal; 83.4% with CAKI-1 renal; 78.2% in the assay with CCRF-CEM leukemia; 83.3% in the assay on MOLT-4 leukemia.
Regarding `Cn1ncc2c(Nc3ccccc3Cl)nc(Cl)nc21`, the growth with HCT-15 colon is 98.4%; in the assay on HT29 colon, 96.2%; in the assay with SNB-75 CNS, 78.6%; with SNB-19 CNS, 114%; with U251 CNS, 112%; in the assay on PC-3 prostate, 109%. Further, the growth in the assay with SK-MEL-5 melanoma was 107%; in the assay with UACC-62 melanoma it was 87.1%; in the assay with LOX IMVI melanoma, 104%; in the assay on SK-MEL-28 melanoma it was 119%; with SK-MEL-2 melanoma it was 123%; with EKVX NSCLC, 89.8%. Also, the growth with SN12C renal is 92%; in the assay on UO-31 renal it was 101%; in the assay with TK-10 renal, 119%; with CAKI-1 renal it was 99.9%; with A498 renal, 178%; with CCRF-CEM leukemia, 104%. Moreover, the growth in the assay on MOLT-4 leukemia is 125%.
`Clc1cc(Cl)cc(N2N=C(c3cccc(Nc4ccncc4)c3)CC2c2ccc3c(c2)OCO3)c1` (configuration not stated): the growth in the assay on HCT-15 colon was -66.7% (active); in the assay on HT29 colon, 0.164% (active); in the assay on SNB-75 CNS, 67.5%; in the assay on SNB-19 CNS, 81.9%; in the assay with U251 CNS it was -43.6% (active); in the assay with PC-3 prostate, 28.7%. Besides, the growth in the assay with SK-MEL-5 melanoma is 58.9%; with UACC-62 melanoma it was 97.6%; in the assay with LOX IMVI melanoma it was -84.3% (active); with SK-MEL-28 melanoma, -82.4% (active); with SK-MEL-2 melanoma it was 81.7%; with EKVX NSCLC it was 78.8%. In addition, the growth is 64.6% in the assay with SN12C renal; 39.5% in the assay with UO-31 renal; 65.7% in the assay with TK-10 renal; 16.4% in the assay with CAKI-1 renal; 96.6% in the assay on A498 renal; -1.31% (active) in the assay with CCRF-CEM leukemia. Besides, in the assay with MOLT-4 leukemia, the growth was -0.295% (active).
In the case of `COc1cc(-c2nc3sccn3c2-c2ccnc(NCCNS(=O)(=O)c3ccc(F)cc3)n2)ccc1F`, the growth is 13.2% with HCT-15 colon; 10.8% with HT29 colon; 52.7% in the assay on SNB-75 CNS; 35.7% in the assay with SNB-19 CNS; 17.5% with U251 CNS; 6.16% (active) in the assay on PC-3 prostate. For the same molecule, the growth with SK-MEL-5 melanoma was -75.3% (active); in the assay on UACC-62 melanoma it was -65.2% (active); in the assay with LOX IMVI melanoma, 4.75% (active); with SK-MEL-28 melanoma, 19.2%; with SK-MEL-2 melanoma, -38.3% (active); in the assay with EKVX NSCLC it was 23.6%. Further, the growth in the assay on SN12C renal was 15.1%; in the assay on UO-31 renal it was -11.1% (active); in the assay with ACHN renal, 0.0766% (active); in the assay on CAKI-1 renal, 8.83% (active); with A498 renal, 22.5%; with CCRF-CEM leukemia, 2.47% (active). Further, in the assay with MOLT-4 leukemia, the growth was -15.4% (active).
